# Measured values from the supplement of paper PMC11417369.
# ± gives the standard deviation of the averaged measurements. The full ranking holds about 25,000 sequences; the median of “ln(normalized median fluorescence intensity)” is about 10, and the highest 2% start at about 12. What follows is part of a selection rich in the highest values, with near analogues and random picks from the rest.
# Tested on: PfAP2-G AP2 domain (GST-tagged)
# Test: gcPBM binding intensity (ln(normalized median fluorescence intensity)); higher = stronger DNA binding
# Summary of the method: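 After 1 h on an Agilent 4 × 180k array of primer-extended double-stranded 36-bp intergenic genomic probes and negative controls, bound GST-tagged P. falciparum DNA-binding domains were detected with Alexa488 anti-GST antibody and scanned at 488 nm. The domains had been expressed in E. coli, and binding took place in 1× PBS with 1% milk, 0.2 mg/ml BSA, 0.5% salmon testes DNA and 0.03% Triton X-100. Binding intensity is the highest Masliner-normalised natural-log median intensity across replicate spots of either probe orientation.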
row,Sequence,gcPBM binding intensity (ln)
1,CATATACACGAACACACACACATATATATATATATA [CACACA_site4437],10.5 ± 0.68
2,AATAGTAATTTGAATACACACAATAATATATTTATA [CACACA_site7055],9.96 ± 0.042
3,TCTATAAAGGAATATACACACATATATATATATATA [CACACA_site410],9.9 ± 0.32
4,CATATAATATAATTATGTACATATATAATAATATAC [XGTACX_site5278],11.2 ± 0.69
5,TTTTTATAAGCATAAAGTACAAATATTTTTTAGTTG [XGTACX_site4140],11 ± 0.59
6,ATTTATATATTTATACGTACTTATATATTGTTACAT [XGTACX_site6254],11.2 ± 0.73
7,AGATAAAATAAATACACACACATAAATACGTACAAA [CACACA_site4739],11.7 ± 0.74
8,TCATATATATTATACACACACATATATAAATATATA [CACACA_site967],10 ± 0.23
9,TTATTTTTAACGTACGCACACATATAAATATATTTA [CACACA_site1976],11.5 ± 0.97
10,CCATTTATTATTTGGGGTACATTTAATTAATATTTT [XGTACX_site5940],11.5 ± 1
11,ATTTTGATAACCGTACGTACATATATATATATATAT [XGTACX_site6605],11.8 ± 0.85
12,ATGAAAATTATAAAGTGTACATATAGAAACATTTAC [XGTACX_site8047],11.4 ± 0.99
13,AGGAGGTCAGTTCACAGTACCCAGAAACTCTACGAG [XGTACX_site2006],11.1 ± 0.73
14,TCTTTAATGATGTGTACACAAGAAAACATTGTTAAG [CACACA_site5299],11.7 ± 0.89
15,TATGTTAAAAAAAAATGTACATATGTTTTTGTTAAA [XGTACX_site4754],11.2 ± 0.86
16,GAAAGAATAAAATAAACATGCAAATAAAACATAAAA [TGCATGCA_site471],9.81 ± 0.2
17,TAAAAGTATATATATACACACATAAATATATATGTA [CACACA_site663],9.86 ± 0.14
18,CATAATGTAAATAAGTGTACACATATATAATACATA [XGTACX_site3108],11.6 ± 0.9
19,TTAAAAATATTATGTACACACATTTTAGATATTTGT [CACACA_site1846],11.6 ± 0.77
20,ATACACATAACATATATATATATATATATATATATC [CACACA_negctrl_site278],9.73 ± 0.057

row,Sequence,gcPBM binding intensity (ln)
1,ATAATCTGACAAATGTGTACACATATATATATATAT [XGTACX_site2379],11.6 ± 0.97
2,AATTTACACGTACGTGTACACACAAAAATATGTTTT [CACACA_site8242],11.8 ± 1
3,AATATATCTTTTTACGGCAACCATATTTTTCCCATT [CACACA_negctrl_site963],10.21 ± 0.064
4,TTTGTGTATATATAATGTACATTATATTTTTATTAT [XGTACX_site6506],10.9 ± 0.53
5,GGATAAAATGCTACGAGTACATAAGCATTTTTCCCT [XGTACX_site7796],11.7 ± 1.2
6,TTTTTTTTGTGTATTTGTACATAATATATATATATA [XGTACX_site7092],10.9 ± 0.49
7,TAATAATAAAAAATACGTACATATTATTTATATATG [XGTACX_site853],11.4 ± 0.76
8,ACTATTTTAAAAATATGTACATACGTTGTAATTTAA [XGTACX_site7999],11.4 ± 0.83
9,GTGAAATTATTTCCGTGTACACATAAATATATATTT [XGTACX_site3989],11.8 ± 0.99
10,TTTATACACAAAAAATGTACATATATATAATGAATT [XGTACX_site1195],11.2 ± 0.72
11,AGGTACTTTTTTAAAACACACATATAACATATACAC [CACACA_site6629],11.3 ± 1.1
12,AACAGATAAAAGGGTACACACATATATACAAGTACA [CACACA_site7959],11.7 ± 0.83
13,CTTTAACCTTTTTATTGTACTTTTAATATTTTAAAA [XGTACX_site4457],11.4 ± 0.86
14,TGTAAATAATATAATAGTACGCATATTTTTATTGAA [XGTACX_site284],11.4 ± 0.78
15,GTTTATGTATTATTATGTACGTATCATAATATATAT [XGTACX_site2385],11.5 ± 0.82
16,TTTTTTAACCTTTTATGTACACAATATTTAACATTT [XGTACX_site1170],11.6 ± 0.95
17,TTGTTCTATTTAAGTAGTACATACACACACATATAC [XGTACX_site8484],11.5 ± 0.71
18,TTTTCAAAATGTTGTACACACAAAAAAAAAAAAAAA [CACACA_site1550],11.5 ± 1
19,ATTATAAGAAGGGGGGGTACATAAATATAAATGTAT [XGTACX_site5624],11.9 ± 0.95
20,TATTATAATTTTATATGTACACATATATAAATATAT [XGTACX_site4054],11.4 ± 1.1

row,Sequence,gcPBM binding intensity (ln)
1,GGTGTTAAAAAATACACACACAAAAAAAAAAAAAAA [CACACA_site138],9.95 ± 0.51
2,ATAATTATATATATATGTACATATTATATATATATA [XGTACX_site4526],11.2 ± 0.77
3,ATAAAATAATTAATGGGTACATAATTAAATAAAGAG [XGTACX_site3309],11.3 ± 0.66
4,AATGTAAAATATAAATGTACATATATATATATATAT [XGTACX_site5071],11 ± 0.45
5,TGGTGTTTTTTTTAATGTACTTATAAAATAATACAT [XGTACX_site6574],11.4 ± 0.83
6,CGCAACGTGAAAATACGTACACATACATTTTTATAT [XGTACX_site330],11.7 ± 0.85
7,ATATGAAATATATGTAGTACACATAATTAAAAGTAG [XGTACX_site6490],11.7 ± 0.86
8,TAATATGAAAAGTGTACACACGCACAGACAAAAAAA [CACACA_site5594],11.6 ± 0.95
9,TATACGCATATTTTTACACACATATTTTTTCATATA [CACACA_site2546],10.02 ± 0.049
10,GTACAAAAAAAGTGTACACAAAGTAAGACTTTAATT [CACACA_site5068],11.7 ± 0.83
11,TAAAAATATAAATTTTGTACGTAAAAAATGGTTCTT [XGTACX_site1506],11.5 ± 0.93
12,CACACCACCAACAAAAGTACATACATATATATATAT [XGTACX_site5781],11.3 ± 0.82
13,TATTAAAAATGTTAAGTGCAAAAATAAAAATTGTGG [GTGCAC_site9854],10.2 ± 0.17
14,AATAATTGTTATAGTTGTACAATACATATATTACAA [XGTACX_site30],11.3 ± 0.63
15,GAGTTAATATTTAAAAGTACAAGATGAATGTAAAAA [XGTACX_site5810],11.3 ± 0.78
16,CACATATATACACATACACACACACCCATACACCCA [CACACA_site8505],10.5 ± 0.39
17,AATATATATGAAAAAAGTACTCAAGGAATAAAAAAA [XGTACX_site7720],11.3 ± 0.67
18,AAATATAATTAATGATGTACACTTATAGATATTGAT [XGTACX_site8435],11.4 ± 0.68
